Screens from PubChem BioAssay.
Shown are actives, neighbours in structure and some others; about 10% of the full set was active somewhere.
HEK293 tox: HEK 293 cell cytotoxicity; 94,000 compounds, 6.6% hits; HEK 293 viability, ATP luminescence (CellTiter-Glo), 48-72 h; Potency, µM (highest dose often 115 µM), for inactives: top-dose activity change, negative = cytotoxicity, hits mostly inhibitors; note: nearly all actives have a fitted effect of over 60% in size
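Cytotoxicity was scored by loss of ATP-coupled luminescence (CellTiter-Glo) in HEK 293 cells. Compound treatment ran 48 or 72 hr at 37 degree Celsius, 5% CO2, 95% humidity.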
NPR1 antag: blocks ANP-stimulated signaling of human Npr1 receptor; Potency, µM (doses to about 46.3 µM), for inactives: at the top dose activity change, negative = inhibition, hits mostly inhibitors; HEK293 hNpr1 GloSensor cGMP, ANP-stimulated luminescence; 76,000 compounds, 1.6% hits; calls by dose curve; note: nearly all actives have a fitted effect of over 60% in size
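HEK293 cells stably expressing human Npr1 and cGMP GloSensor pGS-40F, loaded 2 h with 2% GloSensor reagent, given compound 30 min at room temperature. Luminescence read before and 20 min after 0.1 nM hNppA.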
3T3 cytotox: cytotoxic compounds in NIH 3T3 cells; NIH 3T3 viability, CellTiter-Glo ATP luminescence, 48-72 h; Potency, µM (series often up to 96.7 µM), for the others: top-dose activity change, negative = cytotoxicity, hits mostly inhibitors; 94,000 compounds, 4.3% hits; note: nearly all actives have a fitted effect of over 55% in size
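Cytotoxicity is measured as loss of cellular ATP: NIH 3T3 cells (400/well) are exposed to compound for 48 or 72 hr at 37 °C, then CellTiter-Glo luminescence is imaged after 10 min at room temperature.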
Luciferase inh: Photinus pyralis luciferase inhibition. P08659. purified P. pyralis luciferase, luminescence, biochemical. Potency, µM (doses to about 115 µM), usual class: inhibitors. 76,000 compounds, 2.5% hits. AID 1347043; note: nearly all actives have a fitted effect of over 65% in size
Target sequence (P08659 whole entry, looked up): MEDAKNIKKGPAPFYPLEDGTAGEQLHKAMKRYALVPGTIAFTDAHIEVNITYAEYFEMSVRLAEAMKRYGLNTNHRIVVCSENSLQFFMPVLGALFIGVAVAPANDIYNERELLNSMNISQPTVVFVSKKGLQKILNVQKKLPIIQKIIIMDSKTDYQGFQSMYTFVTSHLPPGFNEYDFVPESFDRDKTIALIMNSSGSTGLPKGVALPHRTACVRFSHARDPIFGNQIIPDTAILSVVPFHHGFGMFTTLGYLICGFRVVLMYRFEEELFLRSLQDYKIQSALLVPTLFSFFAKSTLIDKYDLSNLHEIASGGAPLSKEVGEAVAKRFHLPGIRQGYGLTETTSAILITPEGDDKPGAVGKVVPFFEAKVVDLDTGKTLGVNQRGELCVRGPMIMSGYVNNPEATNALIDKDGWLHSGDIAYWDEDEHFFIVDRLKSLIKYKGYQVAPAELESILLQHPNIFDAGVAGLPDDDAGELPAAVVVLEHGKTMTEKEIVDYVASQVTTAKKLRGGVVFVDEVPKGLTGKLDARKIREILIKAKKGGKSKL
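FLuc 10nM, D-luciferin 10uM, ATP 10uM, Mg acetate 10mM, Tris acetate pH 7.5, Tween/BSA; cpd qHTS; enzyme added last; CCD luminescence.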
GPT2 inhibitor: blocks human glutamate pyruvate transaminase 2; 100,000 compounds, 0.25% hits; Recombinant GPT2, coupled pyruvate oxidase/HRP Amplex Red fluorescence; Potency, µM (top dose mostly 57.7 µM), for the others: at the highest dose activity change, negative = inhibition, actives largely listed as inhibitors; Q8TD30; note: nearly all actives have a fitted effect of over 60% in size
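Fluorescence of coupled pyruvate oxidase/HRP/Amplex Red system (50uM Amplex, 30 min, dark) reports pyruvate formed by GPT2. Enzyme reaction: 10ng/uL GPT2, 2mM L-alanine, 250uM a-KG, 30 min room temperature, pH 7.5; 50uM AOA control.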
Starred values were filed as active, the others as inactive; i = inactive; ? = inconclusive; . = no result given; ! = a repeat was not active; [ ] = another dose, or the depositor's remark. Unless noted, calls come from the whole dose curve; as a rule, active = well fitted curve in the direction sought with a large enough effect; inconclusive = small, poorly fitted or top-dose-only effect, or another doubt; inactive = no such curve, though single readings can be large; an effect the other way counts as inactive or inconclusive. % is set by controls: 0 for no effect and ±100 for the full control effect; potency is the fitted concentration of half-maximal effect.

SMILES	HEK293 tox	NPR1 antag	3T3 cytotox	Luciferase inh	GPT2 inhibitor
O=C1COc2ccc(OCc3cccnc3)nc2CN1CCOc1ccccc1	?	?	?	i	i
COCCNC(=O)[C@H]1C[C@H](Oc2ccccc2)CN1Cc1ccc2[nH]ccc2c1	10µM*	-4%	?	i	-19%
O=C(CCC1CCCN(S(=O)(=O)c2ccccc2F)C1)NC1CCCCC1 (stereo not drawn)	32µM*	?	-25%	i	-5%
COc1ccc2nc3n(c2c1)[C@@H](CNCc1ccccc1)COC3	?	?	?	i	-10%[88.5 µM]
Cn1ncc2c(C(=O)NCc3ccc(C(F)(F)F)cc3)cc(-c3cccc(F)c3)nc21	?	.	45µM*	.	.
COc1ccc(-c2ccc3c(c2)C(=O)N2CCN(C(=O)c4cccc(F)c4)C[C@@H]2C(=O)N3)cc1	?	-7%	-31%	?	-27%
CC1=C[C@@H](CNC(=O)c2ccc(F)cc2)[C@H](C(C)C)C[C@H]1Cc1nnc(-c2ccncc2)o1	35µM*	?	?	i	-13%
CCc1ccc(CN2CCCC(CNC(=O)c3cccc(OC)c3OC)C2)o1 (stereo not drawn)	?	6%	-3%	i	?
COc1ccc(C(=O)N2C[C@@H]3C[C@H](C2)c2c(NC(=O)Nc4ccccc4)ccc(=O)n2C3)cc1	10µM*	-2%	i	i	5%
Cc1nc2cccnc2n1CC1CCCN(S(=O)(=O)c2cccc(Br)c2)C1 (stereo not drawn)	45µM*	?	?	i	i
Cc1nc(-c2ccc(Cl)cc2)n(Cc2ccc(F)cc2F)c(=O)c1CCO	35µM*	1%	?	i	4%
O=C(O)C1CCc2sc(C(=O)N3CCCCCC3)cc2C1 (stereo not drawn)	0%	5%	?	16µM*	1%
CNC(=O)[C@@H]1CN(C(=O)c2cc(F)ccc2F)C[C@H]1COC	2%	0%	4%	i	i
COCCN1CC(CNc2nc(CCN)nc3sc(C)c(C)c23)CC1=O (stereo not drawn)	-3%	0%	i	i	-5%
c1cc(-c2cc(-c3ccc4cn[nH]c4c3)cn3cncc23)ccn1	63µM*	-2%[70.6 µM]	18µM*	i	-7%[88.5 µM]
COCCNC(=O)Cc1ccc(N(Cc2ccccc2)C(=O)c2ccco2)cc1	-1%	7%	-4%	i	i
Cc1cccc(NC(=O)Cn2ccn3nc(-c4ccccc4)c(CO)c3c2=O)c1C	89µM*	0%	?	i	1%
CC1(c2cccnc2)N(Cc2ccccc2)C(=O)OC12CCN(C(=O)c1cnccn1)CC2 (stereo not drawn)	-15%	-9%	28µM*	i	-24%
O=C(CNC(=O)c1ccc(-c2cnc3ccccc3c2)cc1)NCc1ccc(F)cc1F	?	.	-34%	.	.
O=C(c1nc2sccn2c1Br)N1CCC(n2cc[nH]c2=O)CC1	-3%	-6%	-13%	i	i
CNC(=O)c1cc(C2CC2)nc2onc(C3CCN(C(=O)c4ccc(OC)cc4)C3)c12 (stereo not drawn)	?	.	-20%	.	.
COc1ccc(Nc2cnc3ccc(-c4ccc(F)cc4)nn23)cc1	?	-2%[70.6 µM]	?	i	?
COc1ccc2nc(C[C@@H]3C[C@@H](C(C)C)[C@H](CNC(=O)COCC(=O)O)C=C3C)[nH]c2c1	i	-5%[70.6 µM]	-13%[174 µM]	i	1%[88.5 µM]
CC(=O)c1cccc(NC(=O)Cn2c(-c3ccc(F)cc3)nc(C)cc2=O)c1	45µM*	-14%	-25%	i	i
Cc1cc(Cn2cc3c4c(cccc42)[C@H](CC(C)C)N[C@H](C(=O)NCCN2CCCC2)C3)no1	28µM*	-7%	22µM*	i	0%
SMILES	HEK293 tox	NPR1 antag	3T3 cytotox	Luciferase inh	GPT2 inhibitor
Fc1ccc(C2CCNC[C@H]2COc2ccc3c(c2)OCO3)cc1 (stereo partly drawn)	.	.	.	.	3%
COc1ccc(CNC(=O)C2CN(C(C)C)C(=O)N2)cc1 (stereo not drawn)	0%[172 µM]	.	-21%[138 µM]	.	3%[88.5 µM]
COc1cccc(Nc2ncc3c(n2)C(C)(C(=O)NCc2ccc4c(c2)OCO4)CC3)c1 (stereo not drawn)	32µM*	?	?	i	4%[88.5 µM]
O=C(NC1CCCC1)N1CCN(c2nccc(Nc3ccccc3F)n2)CC1	45µM*	.	?	.	i
COc1ccccc1-c1cccc(C(=O)N2CCN(C(=O)c3ccc(F)cc3)CC2)c1	?	.	?	.	i
Cc1ccc(OCC(=O)N2CCC(CCOc3ccc(F)cc3)C2)cc1 (stereo not drawn)	?	-19%	?	i	-6%
O=C(NCC1CC1)C1CCCCN1Cc1ccc(-c2cccs2)cc1 (stereo not drawn)	?	.	18µM*	.	2%
O=C(Cc1c[nH]c2ncc(-c3ccc4c(c3)OCO4)cc12)N1CCOCC1	?	?	25µM*	?	-1%[88.5 µM]
COc1ccc2nc(-c3cc(OC)c(OC)c(OC)c3)cc(C(=O)NCC(=O)Nc3ccc(C(C)=O)cc3)c2c1	.	.	.	.	-7%
O=C(c1ccccc1F)N1CCN(c2cc(-c3ccc(F)cc3)[nH]n2)CC1	?	?	?	i	i
COCC1CN(C(C)=O)CC12CCN(Cc1cccc(Br)c1)CC2 (stereo not drawn)	79µM*	-19%	-18%	i	i
O=C(c1ccc2nc[nH]c2c1)N1CCCN(c2cc(-c3ccc(Cl)cc3)[nH]n2)CC1	-13%	-2%	-10%	i	2%
CSCCNC(=O)c1cc(Br)cn2ccnc12	-24%[172 µM]	11%[70.6 µM]	-13%[138 µM]	45µM*!	4%[88.5 µM]
CC(C)(C)C(=O)N1CC[C@@H](CC(=O)O)[C@@H](CC2=NCCc3ccc(C(C)(C)C)cc32)C1	-25%[172 µM]	6%[70.6 µM]	100µM*	i	3%[88.5 µM]
COc1ccc(-c2cnc3[nH]cc(CC(=O)N4CCCC4)c3c2)cc1	71µM*	?	7.9µM*	22µM*	?
